Assay [1] has as its system XIP peptide (Xip251-270) binding. In words: XIP fragment 251-270 binding compounds – biochemical, small-molecule microarray, fluorescence 635/667 nm, 0.1 µg/mL protein, primary screen (AID 1182). The following applies: fluorescent protein binding, 635 nm, higher = more signal, called active from +8 up or from −8 down.
The next assay concerns XIP peptide (Xip251-270). Nature of the assay: compounds binding XIP fragment 251-270 – biochemical, small-molecule microarray, fluorescence 635/667 nm, 0.5 µg/mL protein, primary screen (AID 1183). The following applies: fluorescence 635 nm, higher = more signal.
Assay [2] can be described thus: blood-stage malaria parasite viability loss – strain 3D7, DAPI fluorescence, 100 nL, primary screen (AID 1184).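 Also: parasites grown inside human red blood cells in medium with human serum.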 The following applies: P. falciparum 3D7 growth, 3 d, higher = more signal.
Assay [3] addresses Homeobox protein Hox-A13 (Mus musculus) (UniProt Q62424). Nature of the assay: disruptors of Hoxa13 oligonucleotide interaction – biochemical, fluorescence polarization, labeled oligonucleotide, primary screen (AID 1185). The following applies: Hoxa13:DNA binding, 15 min, higher = more signal, called active from +8 up or from −8 down. (In general: In fluorescence polarisation assays a small probe gives low polarisation when free and higher when bound to something large.)

A short description of assay [4]: blockers of DNA damage checkpoint Chk1 activation – imaging, HeLa, hydroxyurea, phospho-Chk1 antibody, percent positive cells, primary screen (AID 1186). The settings on record: hydroxyurea-induced phospho-Chk1 immunofluorescence imaging, higher = more signal.
Assay [5] is described as follows: blockers of DNA damage checkpoint Chk1 activation – imaging, HeLa, hydroxyurea, phospho-Chk1 nuclear intensity, primary screen (AID 1187). The following applies: hydroxyurea-induced phospho-Chk1 immunofluorescence imaging, higher = more signal.

Molecules are shown by their SMILES. The source made the active and inactive calls. Unless noted, no rule for the calls is given here.

Homeobox protein Hox-A13 (Mus musculus), sequence (Q62424 whole entry, looked up): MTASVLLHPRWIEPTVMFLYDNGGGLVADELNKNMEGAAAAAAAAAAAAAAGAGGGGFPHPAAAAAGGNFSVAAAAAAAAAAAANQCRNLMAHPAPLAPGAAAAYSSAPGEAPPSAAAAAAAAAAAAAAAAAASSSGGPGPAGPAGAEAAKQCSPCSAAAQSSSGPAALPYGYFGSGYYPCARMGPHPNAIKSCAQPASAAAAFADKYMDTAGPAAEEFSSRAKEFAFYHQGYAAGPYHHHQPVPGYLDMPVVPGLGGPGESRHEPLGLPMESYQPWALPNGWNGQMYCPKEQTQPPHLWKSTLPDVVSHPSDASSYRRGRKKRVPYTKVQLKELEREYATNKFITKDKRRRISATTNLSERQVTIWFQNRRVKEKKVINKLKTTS

Turning to `COC(=O)c1c(CC[C@@H](CO)NC(=O)NCCn2cc(C3(O)CCCC3)nn2)oc(C(C)=O)c1C(=O)OC`, the composite z-score in assay [1] is 0.333 (inactive); in the assay on XIP peptide (Xip251-270), -0.0213. Further, the z-score in assay [2] was -0.72; in assay [3], -1.9 (inactive); in assay [4] it was 0.0528 (inactive); in assay [5] it was -0.0849 (inactive).
For the compound `O=C1C2C=CC(C(O)CCc3ccccc3)N(Nc3ccccc3F)C2C(=O)N1c1ccccc1` (stereo unspecified), the results for the composite z-score (in assay [1]; in the assay with XIP peptide (Xip251-270)) were 0.605 (inactive) and 0.524, respectively. For the same compound, the z-score in assay [2] is -0.0934; in assay [3], -2.76 (inactive); in assay [4], 0.652 (inactive); in assay [5], 0.699 (inactive).
Consider `COCCOC(=O)N1C(=O)[C@@]2(c3cc(C#Cc4ccc(OC)cc4)ccc31)[C@H](c1ccc(O)cc1)N1[C@H](c3ccccc3)[C@H](c3ccccc3)OC(=O)[C@H]1[C@@H]2C(=O)N1CCc2cc(OC)c(OC)cc2C1`, for which the composite z-score in assay [1] is 0.109 (inactive); with XIP peptide (Xip251-270) it was 0.629. For the same compound, the z-score was -2.17 in assay [2], -1.71 (inactive) in assay [3], 0.264 (inactive) in assay [4] and 0.948 (inactive) in assay [5].
For the compound `CC(C)(C)OC(=O)CC[C@]1(C(=O)N2CCOCC2)N=C(c2ccc(OCCCO)cc2)O[C@H]1c1ccccc1N=[N+]=[N-]`, the values for the composite z-score (in assay [1]; in the assay with XIP peptide (Xip251-270)) were 0.472 (inactive) and 0.472, respectively. For the same compound, the z-score in assay [2] is -2.28; in assay [3], -5.38 (inactive); in assay [4] it was -0.112 (inactive); in assay [5], 0.0839 (inactive).
Consider `CN1C(=O)C2C=CC(C(O)c3ccccc3)N(N(c3ccccc3)c3ccccc3)C2C1=O` (stereo unspecified), for which the composite z-score in assay [1] is -0.274 (inactive); in the assay with XIP peptide (Xip251-270), -0.0284. Further, the z-score was 0.796 in assay [2], -1.72 (inactive) in assay [3], 0.812 (inactive) in assay [4] and 0.606 (inactive) in assay [5].
For `[N-]=[N+]=NCc1ccccc1C[C@]1(C(=O)N2CCCCC2)N=C(c2ccc(OCCCO)cc2)O[C@H]1c1ccccc1N=[N+]=[N-]`, the composite z-score in assay [1] is 0.113 (inactive); with XIP peptide (Xip251-270) it was 0.694. The z-score in assay [2] is -1.95; in assay [3] it was 0.766 (inactive); in assay [4], -0.273 (inactive); in assay [5] it was -0.448 (inactive).
Regarding `O=C1O[C@H](c2ccccc2)[C@H](c2ccccc2)N2[C@H]1[C@@H](C(=O)N1CCCCCCC1)[C@]1(C(=O)Nc3ccc(C#CCCO)cc31)[C@H]2c1ccccc1OCCO`, the figures for the composite z-score (in assay [1]; in the assay with XIP peptide (Xip251-270)) were 9.51 (active) and 1.07, respectively. Besides, the z-score was -2.07 in assay [2], 4.52 (inactive) in assay [3], 0.208 (inactive) in assay [4] and 0.259 (inactive) in assay [5].
For `C[C@@]1([C@@H](NC(=O)c2ccc(-c3ccccc3)cc2)c2ccc(Cl)cc2)C[C@H]1C1CCCCC1`, the composite z-score in assay [1] is -0.223 (inactive); with XIP peptide (Xip251-270) it was 0.492. In addition, the z-score in assay [2] is -0.311; in assay [3], -2.06 (inactive); in assay [4], -0.273 (inactive); in assay [5], 0.861 (inactive).
In the case of `CC(C)C(=C=CC[C@H](O)c1ccc(OCCO)cc1)CCO`, the composite z-score in assay [1] is 0.427 (inactive); in the assay on XIP peptide (Xip251-270), -0.107. For the same compound, the z-score in assay [2] was -2.19; in assay [3], -3.96 (inactive); in assay [4] it was 0.805 (inactive); in assay [5] it was 0.505 (inactive).
Turning to `CCOC(=O)C[C@H]1[C@H](OC(=O)c2cc3ccccc3oc2=O)[C@@H](NC(=O)c2ccccc2)c2cc(OCCCO)ccc2N1C(=O)c1ccc2ccccc2n1`, the composite z-score in assay [1] is -0.0302 (inactive); in the assay on XIP peptide (Xip251-270), 0.503. Also, the z-score in assay [2] is -0.566; in assay [3] it was -3.63 (inactive); in assay [4], 0.091 (inactive); in assay [5], 0.0741 (inactive).
For `COC(=O)[C@@]1(Cc2ccc(OC)cc2)[C@H]2c3cc(C(=O)N(C)C)n(Cc4ccc(S(C)(=O)=O)cc4)c3C[C@H]2CN1C(=O)c1ccccc1`, the composite z-score in assay [1] was 1.64 (inactive); in the assay on XIP peptide (Xip251-270), 0.233. Moreover, the z-score is -0.0665 in assay [2], -5.38 (inactive) in assay [3], -0.907 (inactive) in assay [4] and -1.03 (inactive) in assay [5].
As to `O=C(NCCO)C1=C[C@H](Oc2ccccc2I)[C@@H](O)[C@H](N(Cc2ccco2)C(=O)Cc2ccccc2)C1`, the composite z-score in assay [1] was 0.143 (inactive); in the assay with XIP peptide (Xip251-270), -1.13. Besides, the z-score in assay [2] is -1.32; in assay [3] it was -2.48 (inactive); in assay [4], 0.0831 (inactive); in assay [5], 0.304 (inactive).
With `COC(=O)[C@@]1(CCS(=O)(=O)c2ccccc2)N=C(c2ccc(OCCCO)cc2)O[C@H]1c1ccccc1CN=[N+]=[N-]`, the composite z-score in assay [1] was 1.24 (inactive); in the assay on XIP peptide (Xip251-270), 0.769. Also, the z-score in assay [2] is -2.07; in assay [3] it was -0.977 (inactive); in assay [4], -0.395 (inactive); in assay [5], -0.74 (inactive).
With `C=CCC(OC(C)=O)[C@@H]1[C@@H](N(Cc2ccc(-c3ccccc3)cc2)C(=O)c2ccc(-c3ccccc3)cc2)c2cc(OCCCO)ccc2N1C(=O)Cc1ccc2ccccc2c1` (stereo partly specified), the composite z-score is -0.313 (inactive) in assay [1] and -0.241 with XIP peptide (Xip251-270). Also, the z-score in assay [2] is 0.799; in assay [3] it was -1.05 (inactive); in assay [4] it was 0.321 (inactive); in assay [5] it was 0.392 (inactive).
For the compound `CC(C)C(O)C1C=CC2C(=O)N(c3ccccc3)C(=O)C2N1Nc1ccc([N+](=O)[O-])cc1` (stereo unspecified), the results for the composite z-score (in assay [1]; in the assay on XIP peptide (Xip251-270)) were -0.354 (inactive) and -0.266, respectively. Also, the z-score in assay [2] is 0.935; in assay [3], -3.78 (inactive); in assay [4], 0.659 (inactive); in assay [5], -0.404 (inactive).
On to `O[C@@H](Cc1ccccc1)[C@H]1C2C=CCCC=C2CN1Cc1cccc(Cl)c1` (stereo partly specified), for which the results for the composite z-score (in assay [1]; in the assay on XIP peptide (Xip251-270)) were 0.164 (inactive) and 0.421, respectively. Moreover, the z-score in assay [2] is 0.461; in assay [3], -7.63 (inactive); in assay [4], 0.415 (inactive); in assay [5], 0.0708 (inactive).

(Values after PubChem BioAssay.)
